An excerpt weighted towards active compounds, which were near 19% of everything screened.
TDP1 block – TDP1 (human) enzyme inhibition | Q9NUW8 | recombinant TDP1, AlphaScreen DNA substrate cleavage | Potency, µM (series often up to 130 µM), without a hit: top-dose activity change, negative = inhibition, actives largely listed as inhibitors | actives 0.28% (n = 350,000) | AID 485290; also: potency is read from the fitted curve at half-maximal effect; nearly all actives have a fitted effect of over 40% in size
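Enzyme-compound mixtures sat 15 min at room temperature, followed by a 5 min reaction with 15 nM final substrate and 10 min with AlphaScreen beads. Recombinant human Tdp1 was used at 1 nM final.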
IL1B secr inh – inhibitors of inflammasome signaling (IL-1 beta secretion) | THP-1 LPS/ATP IL-1B secretion, AlphaLISA, 16 h; hits give low values | activity change, % at 57.5 µM | actives 4.7% (n = 360,000); in the data active = activity change below about -50%; inconclusive = mostly about -30% to -49%
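Secreted IL-1B measured by AlphaLISA bead assay after 16 h compound exposure of THP-1 cells; compounds (final up to 57.5 uM) added 1 h before LPS (250 ng/mL) and ATP (1.25 mM) stimulation; lower signal means less secretion.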
ELG1 repair inh – ELG1-dependent DNA repair inhibition | HEK293T ELG1-luciferase reporter, luminescence, 16 h; DNA damage induced by 5-fluorouridine | Potency, µM (doses to about 46.1 µM), without a hit: at the highest dose activity change, negative = inhibition, actives largely listed as inhibitors | actives 2.3% (n = 330,000); also: potency is read from the fitted curve at half-maximal effect; nearly all actives have a fitted effect of over 55% in size
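Cells (2,000 per well) received 5-fluorouridine plus test compound or DMSO and were incubated 16 hr at 37 °C, 5% CO2. Luciferase activity was read by luminescence 30 min after ONE-Glo addition; signal suppression marked inhibition of damage-induced ELG1 function.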
Giardia kill – Giardia lamblia killing; Giardia lamblia trophozoite viability; activity change, % at 7.66 µM, hits read low; actives 0.15% (n = 340,000); in the data active = activity change below about -80%; inconclusive = between about -30% and that limit;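 also: parasites exposed to compound for two days anaerobically before the ATP read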
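Trophozoites 100 cells/well + cpd; 48 hrs, 37 deg C, anaerobic. ATPLite 1-Step added, 15-30 min RT, luminescence read (ATP-based viability).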
DT40 TDP1 CPT – DT40-hTDP1 cell growth loss with CPT | chicken DT40 Tdp1-/-;hTDP1 cells + 20 nM CPT, ATP luminescence, 48 h | Potency, µM (series often up to 46.2 µM), for the others: top-dose activity change, negative = growth inhibition, actives largely listed as inhibitors | actives 12% (n = 420,000); also: potency is read from the fitted curve at half-maximal effect; nearly all actives have a fitted effect of over 55% in size
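Chicken DT40 Tdp1-/- cells stably complemented with human TDP1 were seeded at 400 cells/well in medium containing 20 nM camptothecin, exposed to pin-transferred compounds, and grown at 37 °C for at least 48 hr. Viability was read as ATP luminescence.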
DT40 TDP1 no CPT – qHTS for Inhibitors of human tyrosyl-DNA phosphodiesterase 1 (TDP1): qHTS in cells in absence of CPT. DT40 Tdp1-/- hTDP1 cells, no CPT, ATP luminescence, 48 h. Potency, µM (highest dose often 46.2 µM), for inactives: at the highest dose activity change, negative = growth inhibition, hits mostly inhibitors. actives 15% (n = 420,000); also: potency is read from the fitted curve at half-maximal effect; nearly all actives have a fitted effect of over 55% in size
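DT40 Tdp1-/-;hTDP1 cells, no CPT (DMSO vehicle only), 400 cells/well; compounds pin-transferred; ≥48 hr, 37 °C; CellTiter-Glo 30 min RT dark, luminescence read.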
Starred values were filed as active, the others as inactive; ? = inconclusive; . = not tested or not shown; [ ] = dose if it differs, or a comment. Unless noted, calls follow the shape of the dose curve; as a rule, active = well fitted curve in the direction sought with a large enough effect; inconclusive = small, poorly fitted or top-dose-only effect, or another doubt; inactive = no such curve, though single readings can be large; an effect the other way counts as inactive or inconclusive. % is scaled to controls: 0 for no effect and ±100 for the full control effect.

SMILES	TDP1 block	IL1B secr inh	ELG1 repair inh	Giardia kill	DT40 TDP1 CPT	DT40 TDP1 no CPT
CC(=O)Nc1ccccc1NS(=O)(=O)c1ccccc1NO	0%	.	.	2	.	.
C[n+]1c(/C=C/c2ccc3c(c2)OCO3)ccc2ccccc21	4%	-22	?	8	13%	2%
S=C(NCc1ccc(Cl)cc1)NCc1ccco1	8%	10	18%	4	-13%	-2%
O=C(C[C@@H]1C/C=C/CC[C@@H](Cc2ccc(F)cc2)C(=O)OCCNC1=O)N[C@H](CO)Cc1ccccc1	-1%	18	-17%	-29	?	?
Cc1cccc(C)c1NC(=S)/C(=C(\[O-])c1cccs1)[n+]1ccccc1	3%	7	3%	-3	-19%	?
COc1ccc(-c2cc(NC=O)c3ncc(-c4cccc(C(C)=O)c4)n3c2)cc1	.	53	.	.	?	18µM*
NC(N)=NS(=O)(=O)c1ccc(NC(=S)NC(=O)/C=C/c2ccc(F)cc2)cc1	3%	0	15%	-7	-13%	-1%
CCCNC(=O)C1(C)CCN1C(=O)Cc1ccc(C(C)C)cc1 (stereo not given)	.	41	.	.	-27%	?
CCN(C(=O)c1cc(OC)c(OC)c(OC)c1)C1CCCCC1	.	35	.	.	?	23µM*
Cc1ccc(CNC(=O)CN(C)S(=O)(=O)c2ccc3c(c2)n(C)c(=O)c(=O)n3C)cc1	1%	-11	15%	1	-22%	5%
CC1CCN(C(c2nnnn2CCc2ccccc2)C(C)C)CC1 (stereo not given)	5%	-6	2%	18	?	18µM*
COc1cc(C(=O)Nc2ccc(-c3nc4cc(C)ccc4o3)c(O)c2)cc(OC)c1OC	6%	.	?	-9	12µM*	8.2µM*
C=C1C=CS(=O)(=O)N(Cc2ccccc2)C1	1%	.	.	-6	.	.
COC(=O)[C@H]1O[C@@H](c2cc(OC)c(C)c(OC)c2OCc2ccccc2)[C@H](C)[C@H]2O[C@@]12C	2%	.	.	.	.	.
CCc1ccc(-c2nc(CCl)cs2)cc1	0%	-23	?	-12	12µM*	?
CCOc1ccc(S(=O)(=O)NCc2cccnc2)cc1NC(=O)c1ccccc1	.	-2	.	17	-15%	-15%
CC(C(=O)NCCC1=CCCCC1)c1ccc([N+](=O)[O-])cc1 (stereo not given)	5%	4	-11%	-3	?	16µM*
O=C(O)c1ccc2c(c1)C(=O)N([C@H](Cc1c[nH]c3ccccc13)C(=O)O)C2=O	3%	.	.	.	.	.
CSc1ccccc1CNC(=O)C1(C)CCCN1CC(C)C (stereo not given)	.	24	.	.	26µM*	23µM*
Cc1ccc(NC(=O)CSc2nnc(COc3ccc(Cl)cc3)o2)cc1	3%	.	.	.	20%	1%
COc1cc(C(=O)NC(c2ccc(Cl)cc2)c2cc(Cl)c3cccnc3c2O)cc(OC)c1OC (stereo not given)	8%	.	.	.	10µM*	5.2µM*
CN(Cc1ccc(-n2cccn2)cc1)Cc1nc(-c2cnccn2)no1	0%	22	1%	5	-1%	-4%
Cc1sc2ccccc2[n+]1Cc1ccccc1	.	.	.	.	0.79µM*	1.1µM*
